# Assay results reported in PubChem BioAssay AID686978 (National Center for Advancing Translational Sciences (NCATS), 2013).
# The campaign covered roughly 420,000 compounds. About 64,000 (15%) were called active. Another 27% or so got no clear call; they are omitted. The list is a sample of the results. Unmarked numbers belong to inactive results. Calls follow the shape of the dose curve; as a rule, active = well fitted inhibition curve with a large enough effect; inconclusive = small, poorly fitted or top-dose-only effect; inactive = flat fitted curve, though single readings scatter.
# Assay: qHTS for Inhibitors of human tyrosyl-DNA phosphodiesterase 1 (TDP1): qHTS in cells in absence of CPT; also: nearly all actives have a fitted effect of over 55% in size
# Details: DT40 Tdp1-/- hTDP1 cells, no CPT, ATP luminescence, 48 h; activity change, negative = growth inhibition: at 46.2 µM (top of the series)
# Procedure, shortened: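 Chicken DT40 Tdp1-/- cells stably complemented with human TDP1 were seeded at 400 cells/well with DMSO in place of 20 nM camptothecin. After compound pinning, cells grew at least 48 hr at 37 °C; viability read by CellTiter-Glo luminescence.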
# % is scaled to controls: 0 for no effect and ±100 for the full control effect; potency is read from the fitted curve at half-maximal effect.
SMILES,"activity change, negative = growth inhibition",Potency
COCCCNC(=O)CNC(=S)N(Cc1cc(OC)c(OC)c(OC)c1)C1CCCC1,7.92%,–
O=C(/C=C/c1cccc(F)c1)NC1CC1,-24.6%,–
COc1nc(-c2ccc(Cl)cc2)ccc1-c1noc(-c2cccs2)n1,-8.38%,–
CCC(C)NC(=O)CN(C1CCCCC1)S(C)(=O)=O (configuration not stated),-11.3%,–
CC1(C)CCSC(/C=C/c2ccccc2)=N1,–,4.61 µM (active)
Cc1nccn1CCCNC(=O)CC1C(=O)NCCN1Cc1ccc(Cl)c(F)c1 (configuration not stated),-10.3%,–
NC(=O)C1CCN(CC(O)CSc2ccc(F)cc2)CC1 (configuration not stated),-3.19%,–
NS(=O)(=O)c1ccc2nc(NC(=O)COc3ccccc3)sc2c1,-0.0254%,–
CCOc1cc2[nH]c(=S)n(Cc3ccc(C(=O)NCCOC)cc3)c(=O)c2cc1OCC,-12.9%,–
COC(=O)C(C)n1cnc2c(nnn2-c2cccc(Cl)c2)c1=O (configuration not stated),-2.72%,–
Cc1ccc(N/N=C2\COC(C)(C)CC2=O)cc1,3.82%,–
CC(C)(CNC(=O)Cc1ccc(Cl)cc1Cl)N1CCOCC1,3.47%,–
CC(C)c1cc(C(=O)N/N=C/c2ccoc2)c(O)c(C(C)C)c1,12.3%,–
O=C(Nc1ccc(F)cc1)N1CCN(c2ccc(F)cc2)CC1,-1.59%,–
Cc1cc(NS(=O)(=O)c2ccc(NC(=O)c3cccc(OC(F)F)c3)cc2)nc(C)n1,-6.76%,–
O=C(C1Cc2ccccc2CN1C(=O)c1ccco1)N1CCN(c2ccccc2)CC1 (configuration not stated),-5.87%,–
CCC1CN(CCNC(=O)c2cccnc2C)Cc2cc(OC)ccc2O1 (configuration not stated),-18.7%,–
CN(CCc1ccccn1)C1CCCN(S(=O)(=O)c2ccccc2Cl)C1 (configuration not stated),-16.2%,–
COc1ccc(C(C)=O)cc1CN1C(=O)NC2(CCCCC2C)C1=O (configuration not stated),2.75%,–
CCn1ccnc1CN(C)C(=O)c1cc(COc2ccc(Cl)cc2OC)on1,-27%,–
CCOC(=O)C1CCN(Cc2ccc(-c3ccccc3)cc2)CC1,3.59%,–
O=C(CN1CCN(S(=O)(=O)c2cc(Cl)ccc2Cl)CC1)c1ccc(O)c(O)c1,–,2.59 µM (active)
Cc1cccc(C(=O)Nc2ccc(CC(=O)O)cc2)c1,-5.82%,–
CCN(CC(=O)Nc1cc(Cl)ccc1C)C(=O)Cn1c(=O)cnc2ccccc21,4.61%,–
COC(=O)Cn1nc(-c2ccccc2)c2cc(Cl)ccc21,-29.8%,–
Cn1nc(C(F)(F)F)c2cc(C(=O)N3CCOCC3)sc21,-9.2%,–

SMILES,"activity change, negative = growth inhibition",Potency
COc1ccc(CC(=O)Nc2ccc3c(c2)CCC3)cc1S(=O)(=O)N1CCOCC1,-18.7%,–
CN1C2CCC1CC(NC(=O)c1ccc([N+](=O)[O-])cc1)C2 (configuration not stated),-21.8%,–
C=CCn1c(SCC(=O)/C(C#N)=C(\C)N)nc2sc(C)c(C)c2c1=O,-16.5%,–
Cc1cc(-c2ccc(C)c(S(=O)(=O)N3c4ccccc4CC3C)c2)on1 (configuration not stated),–,23.1 µM (active)
Cc1cc(=O)oc2cc(OC(C)C(=O)NCCc3ccc(S(N)(=O)=O)cc3)ccc12 (configuration not stated),15.8%,–
CC(=O)NC(CC(=O)Nc1nc(-c2ccccc2)c(C(C)=O)s1)c1ccccc1 (configuration not stated),-17.4%,–
CCN(CC)S(=O)(=O)c1ccc2[nH]c(=O)cc(C(=O)N(C)C3CCS(=O)(=O)C3)c2c1 (configuration not stated),14.9%,–
O=C(COc1cccc(F)c1)Oc1ccc(C(=O)c2ccccc2)cc1,-2.56%,–
C=C1O[C@@](CO)(n2cnc3c(N)ncnc32)[C@H](O)[C@@H]1O,-21.3% [at 92.5 µM],–
CC(C)(C)NCc1cc(Br)ccc1OC1CCCC1,–,16.4 µM (active)
CCc1nn(CC(=O)Nc2cc(C)cc(C)c2)c(=O)c2cc3sccc3n12,–,5.17 µM (active)
COc1ccc(NC(=O)CN(C)C(=O)c2cccc(S(=O)(=O)N3CCN(c4ccccc4)CC3)c2)cc1,–,20.6 µM (active)
Cc1[nH]c2ccc(S(N)(=O)=O)cc2c1C,1.87%,–
CCc1nc2c(OCc3ccc(C(F)(F)F)cc3)cccn2c1N(C)C(=O)CC(C)C,–,20.6 µM (active)
Cc1cccc(-n2ncc3c(=O)[nH]c(SCC(=O)Nc4cc(C)on4)nc32)c1,-21.6%,–
CCOC(=O)Nc1ccc2c(c1)N(C(=O)CCCl)c1ccccc1[S@]2=O,–,3.66 µM (active)
CCOC(=O)N1CCN(C(=O)c2cc3c(-c4ccc(Cl)cc4)nn(C)c3s2)CC1,–,11.6 µM (active)
COc1ccccc1C1CN(Cc2ccccc2O)Cc2ccccc2O1 (configuration not stated),-21.5%,–
O=C1Nc2ccc(Br)cc2/C1=N/N=C/C1=C(N2CCOCC2)C(=C\c2ccccc2)/CC1,–,23.1 µM (active)
COc1ccc(OC)c(-c2c(=O)n(OCc3ccccc3Br)c3ccccc3[n+]2[O-])c1,–,23.1 µM (active)
CC(Sc1nncn1C)C(=O)Nc1ccccc1-c1ccccc1 (configuration not stated),-0.357%,–
CCn1c(SC(C)C(=O)Nc2ccc(N3CCOCC3)cc2)nnc1-c1ccco1 (configuration not stated),-4.59%,–
Cc1ccc(-n2ncc3c2CC(C)(C)CC3NC(=O)Cc2c(C)noc2C)cc1 (configuration not stated),–,23.1 µM (active)
O=C(CCCN1C(=O)C2C3C=CC(C3)C2C1=O)N1CCN(c2ccccc2)CC1 (configuration not stated),2.5%,–
COc1ccccc1-c1nnc(-c2ccc(F)cc2)o1,-26.4%,–
Cc1ccnc(SCC(=O)Nc2cccc(S(=O)(=O)N3CCOCC3)c2)n1,-27.1%,–
